# Screening results from PubChem.
# Tb PYK inh – blocks Trypanosoma brucei pyruvate kinase; Q57TT1; actives 0.12% (n = 410,000); TbPYK enzyme, Kinase-Glo Plus ATP luminescence, 45 min; Potency, µM (series often up to 76.8 µM), without a hit: at the highest dose activity, negative = inhibition, hits mostly inhibitors; note: nearly all actives have a fitted effect of over 50% in size
#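 TbPYK + substrate in 50 mM TEA pH 7.2, 100 mM KCl, 10 mM MgCl2, 0.05% BSA, 0.01% Tween-20; cpd pinned; ADP 130 uM final; 45 min RT; Kinase-Glo Plus 10 min; luminescence endpoint.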
# RE007 growth inh – less growth of the S. pombe RE007 Vpr strain | actives 0.21% (n = 360,000) | Potency, µM (highest dose often 92.2 µM), for inactives: at the highest dose activity change, negative = less growth, actives largely listed as inhibitors | AID 651644 | S. pombe RE007 Vpr strain, BacTiter-Glo ATP luminescence, 24 h; active = well fitted falling curve with a large enough effect; inconclusive = small, poorly fitted or top-dose-only effect; inactive = no such curve, though single readings can be large or run the other way; note: nearly all actives have a fitted effect of over 50% in size
#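 Fission yeast strain RE007, carrying one chromosomally integrated HIV-1 vpr copy, was seeded at OD 0.01 in PMG+AL medium with 23 nL pinned compound. After 24 h at 30 °C and 99% humidity, viability was read by BacTiter-Glo luminescence.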
# Sm TGR inh – S. mansoni TGR enzyme inhibition. Q962Y6. purified TGR, DTNB reduction, TNB absorbance 405 nm. Potency, µM (top dose mostly 114 µM), for the others: at the highest dose activity change, negative = inhibition, hits mostly inhibitors. actives 3% (n = 360,000). AID 485364; note: nearly all actives have a fitted effect of over 60% in size
#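 First, TGR (20 nM dispensed) and NADPH were mixed with compound. Second, a 15 min room-temperature incubation followed. Third, further NADPH and then DTNB were added to start the reaction. Finally, TNB absorbance was monitored kinetically.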
# LmPK inhibitor – inhibitors of Leishmania mexicana pyruvate kinase; AID 1721; Potency, µM (highest dose often 57.5 µM), inactives show at the highest dose activity change, negative = inhibition, usual class: inhibitors; actives 0.37% (n = 290,000); purified LmPK, Kinase-Glo ATP luminescence, 1 h
# Target sequence (Q27686 whole entry, looked up): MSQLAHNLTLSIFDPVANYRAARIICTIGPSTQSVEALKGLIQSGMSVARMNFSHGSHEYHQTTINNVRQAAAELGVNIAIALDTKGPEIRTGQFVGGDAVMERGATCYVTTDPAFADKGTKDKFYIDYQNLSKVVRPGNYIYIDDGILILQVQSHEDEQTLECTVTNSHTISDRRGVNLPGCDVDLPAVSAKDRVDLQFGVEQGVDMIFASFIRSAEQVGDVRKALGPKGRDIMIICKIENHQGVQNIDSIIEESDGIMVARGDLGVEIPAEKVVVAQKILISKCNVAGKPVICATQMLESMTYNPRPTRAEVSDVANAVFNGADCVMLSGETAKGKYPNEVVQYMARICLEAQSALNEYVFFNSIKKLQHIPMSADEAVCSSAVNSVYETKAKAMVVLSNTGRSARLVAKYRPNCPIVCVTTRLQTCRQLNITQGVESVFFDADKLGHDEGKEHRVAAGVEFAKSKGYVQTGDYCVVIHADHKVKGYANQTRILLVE
#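 Kinase-Glo luminescence read after 1 h RT reaction of 0.1 nM LmPK with 0.5 mM PEP and 0.1 mM ADP. Activity scaled between uninhibited and enzyme-free controls.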
# FBPA Giardia inh – Giardia lamblia aldolase inhibition. AID 2451. A8B2U2. actives 0.71% (n = 290,000). Potency, µM (highest dose often 59.6 µM), inactives show at the top dose activity, negative = inhibition, usual class: inhibitors. purified Giardia FBPA; note: nearly all actives have a fitted effect of over 55% in size
#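 40 nM FBPA preincubated 10 min at RT with compound (up to 57.5 uM final), then substrate plus GAPDH/TPI/NAD/arsenate coupling and diaphorase/resazurin added. Fluorescence read after 20 min at RT, 525/598 nm.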
# * hit, by the source's call; ? = inconclusive; . = no result given; [ ] = dose if it differs, or a comment. Compounds with a hit are over-represented: about 3.3% of the library has one in this group of screens. Unless noted, calls come from the whole dose curve; as a rule, active = well fitted curve in the direction sought with a large enough effect; inconclusive = small, poorly fitted or top-dose-only effect, or another doubt; inactive = no such curve, though single readings can be large; an effect the other way counts as inactive or inconclusive. % is set by controls: 0 for no effect and ±100 for the full control effect; potency is the fitted concentration of half-maximal effect.
SMILES,Tb PYK inh,RE007 growth inh,Sm TGR inh,LmPK inhibitor,FBPA Giardia inh
Cc1ccc(C(=O)Nc2ccccc2C(=O)OCc2cc(=O)n3nc(C(C)C)sc3n2)cc1,3%,.,5%,.,.
Cc1ccc(N2C(=O)N(CC(=O)Nc3ccccc3C)C(=O)C2C)cc1 (stereo unspecified),0%,11%,-9%,-6%,.
C/C(=N\NC(=O)c1n[nH]c2c1CCC2)c1cccs1,-5%,3%,5%,11µM*,-5%
Cc1ccc(S(=O)(=O)N(C)c2ccc(OCC(=O)Nc3nc4ccccc4s3)cc2)cc1,1%,6%,?,4%,-1%
O=c1cc[nH]c(=S)[nH]1,2%,.,.,.,16µM*
O=C1C2C3C=CC(C3)C2C(=O)N1CNc1ccc(O)cc1 (stereo unspecified),.,.,45µM*,-3%,3.2µM*
COc1ccc2cc(-c3ccsc3)ncc2c1,-4%,-14%,40µM*,.,.
O=C(NCCc1cn2ccccc2n1)c1cc(COc2c(F)cccc2F)on1,3%,3%,40µM*,2%,?
CN1OC[C@@H]2CN(S(=O)(=O)c3ccccc3)[C@H](c3cccc(Br)c3)C[C@@H]21,-6%,-12%,.,.,.
COc1cc(OC)cc(C(=O)OCC(=O)NCc2ccco2)c1,-1%,5%,?,.,.
N/C(=N\OC(=O)c1ccc2ccccc2c1)c1ccccn1,?,-15%,-5%,14µM*,0%
C[C@H](CO)N1C[C@H](C)[C@H](CN(C)C(=O)Oc2ccccc2)OCc2cnnn2CCCC1=O,7%,9%,.,.,.
N/C(=N\OC(=O)c1ccc2c(c1)OCO2)c1cccc(Br)c1,-30%,-24%,1%,13µM*,-7%
CCCNC(=O)c1ccc(S(=O)(=O)c2ccc(OC)cc2)c([N+](=O)[O-])c1,1%,-7%,2.2µM*,9%,1%
Cc1cccc(N(CC(O)Cn2c3ccccc3c3ccccc32)S(=O)(=O)c2ccc(F)cc2)c1 (stereo unspecified),2%,.,13%,.,.
O=C(C1=C[C@@H](c2ccc(Br)cc2)C[C@@H](OCCCCO)O1)N1CCN(Cc2ccc3c(c2)OCO3)CC1,-8%,-12%,-2%,8%,-4%
O=C(N/N=C\c1ccco1)c1cncc(Br)c1,.,.,0%,0%,-26%
Cc1nc(N)[nH]c(=O)c1CC(=O)OCCCl,-2%,-3%,7%,2%,4%
O=C(Cn1sc2ccccc2c1=O)Nc1ccc(Br)cc1,7.9µM*,50%,.,.,.
Cc1cccc(NC(=O)CCc2ccc(C)o2)c1,-31%,-3%,35µM*,-3%,2%
COc1ccccc1CNc1nc2cc(-c3sccc3C)sc2c(=O)n1C,-2%,4%,.,.,.
CCCn1c(CC)nc([N+](=O)[O-])c1Sc1ccc(F)cc1,1%,-6%,45µM*,1%,-5%
O=C(NCC(=O)N(Cc1ccco1)C(C(=O)NC1CCCC1)c1ccncc1)c1cccs1 (stereo unspecified),4%,32%,35µM*,-7%,-1%
Cc1ccccc1OCC(=O)NN1C(=O)C2C3C=CC(O3)C2C1=O (stereo unspecified),-16%,-1%,20µM*,2%,1%
COc1cccc(OCCNC(=O)c2ccccc2Sc2ccccc2C#N)c1,1%,4%,2%,4%,0%
CCN(CC)c1ccc(/C=C2/C(=O)NC(=O)N(CC3CCCO3)C2=O)cc1 (stereo unspecified),-27%,6%,-26%,-7%,0%
C(=C\c1ccco1)/C1=NN(c2ccccc2)C(c2ccco2)C1 (stereo unspecified),-11%,-3%,28µM*,-2%,-17%
CC(C)CN1CCN(Cc2cn(C)c3ccccc23)CC1CCO (stereo unspecified),1%,-5%,89µM*,2%,-2%
